Compounds without any hit were thinned out: in the full panel of roughly 83,000, 20% have a hit.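 48-hour exposure, single concentration, 96-well plates; percent growth endpoint where 0 means no net growth. Active: below 10.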 Active and inactive are the calls of the source.
System: MDA-MB-468 breast
Test: NCI-60 one-dose screen, 48 h (100 = growth as untreated, 0 = no growth, -100 = all killed)
Settings: 10 µM unless noted

Structure (SMILES) | growth
CS(=O)(=O)c1nccc(-c2c(-c3ccc(F)c(OCc4ccccc4)c3)nc3sccn23)n1 | -68.8% (active)
C=CCOc1cccc(/C=C2\SC(=Nc3ccc(O)cc3)NC2=O)c1 | -7.52% (active)
COc1cc(-c2nnc(SCc3ccc(O)c4ncccc34)n2-c2ccccc2)cc(OC)c1OC | -10.1% (active)
CCN(CC)C(=O)/C=C(/C)c1ccccc1 | 87.6% (inactive)
COc1ccc(C2CC(c3ccc(OC)cc3O)=NN2c2ccc(S(N)(=O)=O)cc2)cc1 (centres undefined) | 56% (inactive)
FC(F)(F)c1ccc2nc(-c3nc(-c4ccccc4)n4ccccc34)[nH]c2c1 | 83.4% (inactive)
CC(=O)C1CCC2C3CC(C)=C4CC(O)CCC4(C)C3CCC12C (centres undefined) | 109% (inactive)
CS(=O)(=O)Nc1cc(-c2ccc3ncc(C#N)c(Nc4ccc(F)c(Cl)c4)c3c2)cnc1Cl | -48.7% (active)
Cc1ccc2nc(NC(=O)CSc3nc(Nc4ccc([N+](=O)[O-])cc4)c(C#N)c(-c4ccccc4)n3)sc2c1 | 105% (inactive)
CS(=O)(=O)Nc1cc(-c2ccc3ncc(C#N)c(N[C@H](CO)c4ccccc4)c3c2)cnc1Cl | 14.5% (inactive)
O=C(/C=C/c1cccc(Nc2ccnc3cc(Cl)ccc23)c1)c1ccc(Cl)cc1 | 27.6% (inactive)
CCN(CC)CCN1C(=O)c2cccc3c(/C=C/CN4C(=O)c5cccc6cccc(c56)C4=O)ccc(c23)C1=O | 99.2% (inactive)
CC[C@@H](C(=O)[C@@H](C)[C@@H](O)[C@H](C)[C@@H]1O[C@@H]([C@@H](CC)C(=O)NCCc2ccc(F)cc2)CC[C@@H]1C)C1O[C@]2(C=CC(=O)[C@]3(CC[C@@](C)([C@H]4CC[C@](O)(CC)[C@H](C)O4)O3)O2)[C@H](C)C[C@@H]1C (some centres undefined) | 13.5% (inactive)
CCn1c(=O)n(C)c2c(=O)n(C)c(=O)n(C)c21 | 103% (inactive)
Cc1[nH]c(C(=O)Nc2ccc(C(=O)NCCN)cc2OC(C)C)c(Cl)c1Cl | -43.6% (active)
CCOC(=O)N1CCN(S(=O)(=O)c2oc(-c3ccc(Cl)cc3)nc2C#N)CC1 | 86.5% (inactive)
O=C(CCNNC(=O)c1ccncc1)NCc1ccccc1 | 75% (inactive)
N=c1n(Cc2ccccc2)c(N)cc(=O)n1Cc1ccccc1 | 83.3% (inactive)
CN1CCN(Cc2ccc(NC(=O)c3cncc(C#Cc4cnc5ccc(NC6CCOCC6)nn45)c3)cc2C(F)(F)F)CC1 | -88.5% (active)
O=C(Cn1nnc2ccccc21)Nc1ccc(-c2nc3ccccc3s2)cc1 | -23.8% (active)

Structure (SMILES) | growth
O=S(=O)(Nc1cc(Sc2cccc3cccnc23)c(O)c2ccccc12)c1ccc(F)cc1 | -46.6% (active)
COc1cc(CNC(=O)/C=C/c2ccccc2)ccc1OCC(=O)NO | 92.5% (inactive)
C=C1C(=O)O[C@H]2[C@H]1CC/C(COC(=O)/C=C\C(=O)NCc1ccc(Cn3c(=O)sn(-c4ccc(OC)cc4)c3=O)cc1)=C\CC[C@@]1(C)O[C@@H]21 | -81.7% (active)
CSc1nc2ncncc2[nH]1 | 103% (inactive)
Cc1cnc(C(=O)Nc2nc3ccc(S(=O)(=O)Nc4ccc(C5(C(F)(F)F)CC5)cc4)cc3[nH]2)cn1 | -26.2% (active)
CCOC(=O)C1=C(C(=O)c2ccccc2)C(c2cccc([N+](=O)[O-])c2)C(C(=O)c2ccccc2)=C(C(=O)OCC)N1 | 83.2% (inactive)
Cn1cc(-c2ccc3nc(-c4ccc(CC(=O)ONc5cc(C(C)(C)C)on5)cc4)cnc3c2)cn1 | 45.8% (inactive)
Cc1cc(NC(=O)NC(=O)c2ccccc2N(C)C)ccc1Oc1ncc(Br)cn1 | -2.54% (active)
O=S(=O)(Cc1ccc(Cl)cc1Cl)c1ccc(Cl)cc1 | -29.8% (active)
CC(C)CCC[C@@H](C)C1CCC2C3CCC4=C/C(=N/OCCN(C)C)CC[C@]4(C)C3CC[C@@]21C (some centres undefined) | 87.3% (inactive)
CC(=O)c1sc(Nc2cccc(Nc3nc(C)c(C)s3)c2)nc1C | 55% (inactive)
O=C1NC(=Nc2ccc(S(=O)(=O)Nc3nccs3)cc2)S/C1=C\c1coc2ccccc2c1=O | 99.9% (inactive)
CC(=O)COc1ccc(Cl)cc1Cl | 92.4% (inactive)
COc1ccc(-c2nnc(-c3ccc4c(c3)nc(-c3ccccc3)n4C3CCCCC3)o2)cc1 | 83.8% (inactive)
c1ccc(Sc2ncccn2)nc1 | 97% (inactive)
CC(C)c1ccc(NC(=O)Nc2ccc(NC(=O)c3ccccc3N)cc2)cc1 | 81.4% (inactive)
CCC1(C(C)C)NC(=O)NC1=O (centres undefined) | 98.5% (inactive)
NCCCc1nnc(CCC(=O)c2nc3ccccc3[nH]2)o1 | 107% (inactive)
CCCCCCCCCCCCCCCCCC1=NCCN1CCO | 102% (inactive)

Reference: PubChem BioAssay (NCI)
